The values below come from PubChem BioAssay AID504332 (National Center for Advancing Translational Sciences (NCATS), 2011).

The campaign covered roughly 350,000 compounds. About 31,000 (8.9%) were called active. Roughly 15% stayed inconclusive and do not appear here. Shown is part of a subset that was picked to be rich in actives. A number with no mark means an inactive call. Calls come from the whole dose curve; as a rule, active = well fitted inhibition curve with a large enough effect; inconclusive = small, poorly fitted or top-dose-only effect; inactive = no such curve, though single readings can be large or run the other way.
% is set by controls: 0 for no effect and ±100 for the full control effect; potency is the fitted concentration of half-maximal effect.

The assay deals with Histone-lysine N-methyltransferase EHMT2 (Homo sapiens) (UniProt Q96KQ7). Kind of assay: qHTS Assay for Inhibitors of Histone Lysine Methyltransferase G9a. Note: nearly all actives have a fitted effect of over 75% in size. The note with it: G9a H3K9 monomethylation, AlphaScreen, 2 h; series mostly up to 59 µM; activity, negative = inhibition: at the top concentration. Summed up: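 AlphaScreen read-out: biotin-H3K9 peptide (500 nM) methylation by 20 nM enzyme with 20 uM SAM, 2 h at room temperature after 15 min compound preincubation; anti-monomethyl H3K9 antibody plus donor/acceptor beads, 10 min dark.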
Histone-lysine N-methyltransferase EHMT2 (Homo sapiens), sequence (Q96KQ7 913-1193 limits assumed): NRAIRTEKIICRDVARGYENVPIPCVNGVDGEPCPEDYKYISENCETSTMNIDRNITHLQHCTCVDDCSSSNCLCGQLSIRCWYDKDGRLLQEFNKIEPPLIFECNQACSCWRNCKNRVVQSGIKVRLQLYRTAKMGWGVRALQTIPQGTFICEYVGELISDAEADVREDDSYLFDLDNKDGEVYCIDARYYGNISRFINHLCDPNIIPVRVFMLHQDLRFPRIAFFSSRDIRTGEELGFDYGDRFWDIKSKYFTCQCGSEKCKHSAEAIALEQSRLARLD
(In general: qHTS replaces the single test concentration by a dilution series.)
In the case of `O=C(O)c1ccccc1CSc1nc2ccccc2s1`, the Potency was 10 µM (active).

As for `COC(=O)c1ccc(C(=O)NC2CC(C)(C)Cc3c2cnn3-c2ccc(F)cc2)nc1` (stereo not drawn), the “activity, negative = inhibition” value was 33.1% [at 102 µM].

In the case of `Cc1ccc(N2CCN(/N=C/c3cccs3)CC2)cc1`, the “activity, negative = inhibition” value was -34.4% [at 102 µM].

Regarding `COc1ccc(C=C(C#N)C#N)c(CSc2ccccn2)c1`, the “activity, negative = inhibition” value was 1.76% [at 102 µM].

As for `COc1ccc(-c2cc(C3CCN(c4ncccc4[N+](=O)[O-])CC3)[nH]n2)cc1`, the Potency is 50.1 µM (active).

For the compound `S=c1[nH]ccn1-c1ccc(Cl)cc1`, the Potency is 3.98 µM (active).

In the case of `CC1CCN(C(=O)COC(=O)CCC(=O)c2cccs2)CC1`, the “activity, negative = inhibition” value is -38.9% [at 102 µM].

With `CCOC(=O)c1cccc(NC(=O)C(Cc2ccccc2)NS(=O)(=O)c2cccc3nsnc23)c1` (stereo not drawn), the “activity, negative = inhibition” value is -35.5%.

On to `COC(=O)Cc1ccc(NC(=S)NCc2ccccc2)cc1`, for which the “activity, negative = inhibition” value is 10%.

With `O=C(OCC(=O)N1CCc2ccccc21)c1ccc([N+](=O)[O-])cc1`, the activity, negative = inhibition is -12.4% [at 2.33 µM].

On to `CCOc1ccc(-c2cc3c(=O)n(CC(=O)NCc4ccc(OC)cc4)ccn3n2)cc1`, for which the “activity, negative = inhibition” value was 0.34% [at 12.7 µM].

On to `CCc1noc(C)c1C(=O)Oc1ccc(N(C)S(=O)(=O)c2ccc(C)c(C)c2)cc1`, for which the “activity, negative = inhibition” value is 15.4% [at 12.7 µM].

In the case of `Cc1ccc(/C=N/NC(=O)CSc2nc3ccccc3o2)cc1`, the “activity, negative = inhibition” value was 11.8%.

On to `COc1ccc(N2CCN(C(=O)CSCc3nc(-c4ccccc4Cl)oc3C)CC2)cc1`, for which the “activity, negative = inhibition” value was 1.56%.

In the case of `CC1CCC2CCCCC2N1C(=O)c1cc([N+](=O)[O-])cc([N+](=O)[O-])c1` (stereo not drawn), the Potency was 44.7 µM (active).

Take `CN(c1ccccc1)S(=O)(=O)c1cccc(NC(=O)Cc2ccc(Cl)cc2)c1`: the “activity, negative = inhibition” value was -10.8% [at 12.7 µM].

As for `COC(=O)C1=CO[C@@H](O[C@@H]2O[C@H](CO)[C@@H](O)[C@H](O)[C@H]2O)C2C1C[C@H](O)[C@@H]2C` (stereo partly drawn), the activity, negative = inhibition was 1.46% [at 2.33 µM].

On to `Cc1ccsc1/C=N/n1c(=S)[nH]nc(C)c1=O`, for which the “activity, negative = inhibition” value was 5.6%.

With `CCn1c(CNC(=O)C23CC4CC(CC(C4)C2)C3)nnc1SCC(=O)Nc1ccc(OC)cc1`, the “activity, negative = inhibition” value was 4.32%.

On to `Cn1nnc(NC(=S)NC(=O)c2ccccc2)n1`, for which the Potency is 8.91 µM (active).

Turning to `O=C(O)c1ccc(CSc2nc3cccnc3n2Cc2cccc(F)c2)cc1`, the “activity, negative = inhibition” value was 6.5%.

`CCOc1ccc(CCNC(=O)c2cc3c(=O)n(C)c4ccccc4c3n2C)cc1`: the “activity, negative = inhibition” value is 8.2%.

Take `COc1ccc(-c2nc3ccc(C(=O)NCc4ccc(C)cc4)cc3nc2-c2ccc(OC)cc2)cc1`: the “activity, negative = inhibition” value is 23.6%.

For `COc1ccc(NC(=O)CSc2nc3ccccc3n2CC(=O)N2CCCCC2C)cc1` (stereo not drawn), the “activity, negative = inhibition” value was 16.3%.

For the compound `O=C(CCc1nc(CN2CCN(S(=O)(=O)c3ccc(Cl)cc3)CC2)no1)N1CCCCC1`, the “activity, negative = inhibition” value is -46.7%.

For the compound `Cc1ccc(OCCn2c(CNc3ccccc3C)nc3ccccc32)cc1`, the “activity, negative = inhibition” value was 5.61%.

Turning to `COc1cccc(/C=N/Nc2ccc(Cl)nn2)c1`, the “activity, negative = inhibition” value is -1.09% [at 102 µM].

As for `CCc1nccn1S(=O)(=O)c1cc(Br)ccc1Br`, the “activity, negative = inhibition” value was 4.79%.

Consider `CNC(=O)c1ccc(-c2nc(CN3CCc4ccccc43)c(C)o2)cc1`, for which the “activity, negative = inhibition” value is -0.994% [at 12.7 µM].

As to `CN(C1CCS(=O)(=O)C1)S(=O)(=O)c1ccc2ccccc2c1` (stereo not drawn), the “activity, negative = inhibition” value is 5.42% [at 102 µM].

In the case of `CN1C(=O)CC(c2ccccc2)C1=O` (stereo not drawn), the “activity, negative = inhibition” value was 4.29%.

As to `CCOC(=O)C1=C(O)/C(=C/c2cc(C)n(-c3ccccc3)c2C)N=C1C`, the Potency is 50.1 µM (active).

On to `COc1ccc2oc(C(=O)NCc3ccco3)c(C)c2c1`, for which the activity, negative = inhibition was -3.78% [at 102 µM].

Consider `Cc1ccc(S(=O)(=O)N2CCN(C)CC2)cc1C(=O)NC1CCCCC1`, for which the “activity, negative = inhibition” value is 107% [at 102 µM].

As to `Cc1ccccc1Cn1nc(C)c(NC(=O)c2cc(-c3ccc(F)cc3)on2)c1C`, the “activity, negative = inhibition” value is 6.83%.

In the case of `Cc1nn(-c2ccc(N3CCCCC3)nn2)c(C)c1CCC(=O)NCc1ccccc1F`, the “activity, negative = inhibition” value is 10.5%.

As to `Cc1ccc(/C=C2\SC(=S)N(CCC(=O)Nc3ccc(O)cc3)C2=O)cc1`, the “activity, negative = inhibition” value was 9.57% [at 102 µM].

Turning to `COc1ccc(OC)c(-c2nc(C(N)=O)c3c(n2)n(-c2ccc4c(c2)OCO4)c(=O)n3C)c1`, the “activity, negative = inhibition” value was -0.66%.

Turning to `COc1cccc(NC(=O)COc2cc(C)cc3oc(=O)cc(C)c23)c1`, the “activity, negative = inhibition” value is -12.2% [at 102 µM].

On to `Cc1nn(CC(=O)NC2CCCCC2)c(=O)c2cccn12`, for which the activity, negative = inhibition was 14.9% [at 102 µM].

For `CCCCCC(=O)Nc1ccc(C(=O)N/N=C/c2ccc([N+](=O)[O-])cc2)cc1`, the activity, negative = inhibition is 6.96% [at 102 µM].

Regarding `CCOC(=O)c1ccc(NC(=O)CCn2cnnn2)cc1`, the “activity, negative = inhibition” value is -3.16%.

With `O=C1C=C(c2cc(C(F)(F)F)cc(C(F)(F)F)c2)C[C@@H](c2ccc3c(c2)OCO3)C1`, the activity, negative = inhibition is 10.2% [at 0.501 µM].

`Cc1cc(C)c(C#N)c(SCc2[nH]nc3c2C(c2ccccc2)C(C#N)=C(N)O3)n1` (stereo not drawn): the “activity, negative = inhibition” value was -44.7%.

For `Cc1cccc(Cn2c(SCc3ccc(C(=O)N4CCC(C)CC4)cc3)nc3ccncc32)c1`, the “activity, negative = inhibition” value was 5.78%.

In the case of `Cc1oc2cc(Br)c(O)c(Br)c2c1C(=O)c1ccccc1`, the Potency is 44.7 µM (active).

`Cc1[nH]n(-c2cccc(Cl)c2)c(=O)c1-c1ccc(Cl)cc1`: the “activity, negative = inhibition” value is -39%.

`Cc1cc(C#N)c(SCC(N)=O)nc1-c1ccc(F)cc1`: the Potency was 12.6 µM (active).
